# Source: PubChem (The Scripps Research Institute Molecular Screening Center)
# In the library only some 2.3% were active in any assay of this set; here they are far more common.
# UHRF1 binding: human UHRF1 methylated DNA binding inhibitors. Q96T88. UHRF1 binding to methylated oligo, TR-FRET. inhibition, % at 4.4 µM. actives 0.75% (n = 370,000). AID 687016; in the data active = inhibition above about 21%;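 note: UHRF1 SRA domain binding a hemimethylated CpG hairpin DNA probe; 0% = median of test compound wells and 100% = reference inhibitor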
# MBD2 inh: MBD2-methylated oligo binding inhibition | actives 0.31% (n = 370,000) | AID 686964 | Q9UBB5 | inhibition, % at 4.4 µM | TR-FRET, MBD2 binding to methylated oligonucleotide; in the data active = inhibition above about 13%
# PLC-gamma1 inh: PLC-gamma1 (human) inhibition, primary screen; P19174; purified PLC-gamma1, fluorogenic substrate, fluorescence; inhibition, % at 12.2 µM; actives 0.84% (n = 370,000); AID 720700
# LEDGF integ inh: blocks HIV-1 LEDGF/p75-dependent DNA integration; TR-FRET IN-LEDGF/p75 DNA integration, Eu/Cy5; inhibition, % at 3.7 µM; actives 0.64% (n = 370,000); AID 743269;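 active = inhibition above the screen-wide mean plus 3 SD, cut at about 13% in these data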;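 note: signal is the Cy5 over europium emission ratio at 671 and 618 nm; 0% = plate median of compound wells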
# PLCb3 inh: PLC-beta3 (human) inhibition, primary screen. Purified PLC-beta3, fluorogenic substrate, fluorescence. AID 720704. actives 0.18% (n = 370,000). inhibition, % at 12.2 µM. Q01970; in the data active = inhibition above about 11%;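 note: 0% = median of compound wells on plate and 100% = full blocker control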
# PLCgamma1 ctr: inhibits human PLC-gamma1 in PLC-beta3 counter-screen; shares compounds with PLC-gamma1 inh; purified PLC-gamma1, fluorogenic substrate, fluorescence; inhibition, % at 12.3 µM; actives 3.1% (n = 3,300); AID 743258
# PLCbeta3 conf: confirmation of human PLC-beta3 inhibitors | AID 743261 | inhibition, % at 12.3 µM | shares compounds with PLC-gamma1 inh | purified PLC-beta3, fluorogenic substrate fluorescence | actives 1% (n = 3,300); in the data active = inhibition above about 11%
# IN multimer up: activates HIV-1 integrase multimerization in LEDGF counter-screen; shares compounds with LEDGF integ inh; TR-FRET HIV-1 integrase multimerization, biochemical; activation, % at 7.7 µM; actives 17% (n = 2,000); AID 1053131; in the data active = activation above about 8.9%
# TRFRET interf: optically interferes with TR-FRET readout in LEDGF counter-screen. TR-FRET optical interference counterscreen, HIV-1 IN multimerization. 2,000 tested, under 10 active. inhibition, % at 7.7 µM. AID 1053135. shares compounds with LEDGF integ inh;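 active = inhibition above the mean over all tested compounds plus 3 SD, which no compound reached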;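 note: 0% = integrase with antibodies and DMSO and 100% = antibodies without integrase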
# IN-LEDGF confirm: LEDGF/p75-dependent HIV-1 integration inhibition, confirmation; shares compounds with LEDGF integ inh; TR-FRET LEDGF/p75-dependent HIV-1 integration, biochemical; inhibition, % at 3.7 µM; actives 36% (n = 2,000); AID 1053136; in the data active = inhibition above about 14%
# Active calls of the source: *; / = no result shown. Cut-off read from the data, not from the text of the source, unless noted: active = inhibition above about 9.5%; inactive = the rest.
SMILES,UHRF1 binding,MBD2 inh,PLC-gamma1 inh,LEDGF integ inh,PLCb3 inh,IN multimer up,TRFRET interf,IN-LEDGF confirm,others
O=C(NC12CC3CC(CC(C3)C1)C2)N1CCN(c2ccccn2)CC1,0,4,1,49*,2,0,1,-7,
O=S1(=O)c2ccc(Br)cc2OC[C@@H](Cc2ccccc2)N1Cc1cn(Cc2ccc(C(F)(F)F)cc2)nn1,-5,1,0,-4,1,/,/,/,
O=C1NC(=Nc2ccc(O)cc2)S/C1=C\C=C\c1ccco1,5,-5,-2,39*,-18,18*,-93,53*,
O=C1OC(c2cccs2)=N/C1=C/c1ccc(-c2cccc(C(=O)O)c2)o1,44*,8,5,29*,-8,9.5*,-48,15*,
Cc1ccc2cc(CN(Cc3ccc4c(c3)OCO4)Cc3nnnn3Cc3ccco3)c(=O)[nH]c2c1C,-1,-4,-73,5,-92,/,/,/,
CCc1nnc(N/N=C/c2c(F)cccc2Cl)n1N,7,-2,14*,57*,3,0,2,-6,PLCgamma1 ctr=-9;PLCbeta3 conf=-4
CSC1(SC2=NCCN2)SC2(NCCN2)S1,5,4,6,23*,-4,0,2,-1,
Cc1nnc(NC(=O)CSc2nnc(-c3ccccc3)n2C)s1,2,0,7,18*,2,-1,3,-3,
COc1ccc(N(CC(=O)Nc2cccc3ccccc23)S(C)(=O)=O)cc1,-5,2,2,4,-2,/,/,/,
CCCCCCSc1cc(C)nc2ncnn12,3,4,-3,-5,0,/,/,/,
CCCCc1c(-c2ccccc2OC)ncn1Cc1ccccc1,1,2,3,2,0,/,/,/,
COc1cc2c(cc1OC)CN(c1nc(CN3CCCCC3)nc3sc4c(c13)CCCC4)CC2,2,1,1,1,0,/,/,/,
C=CCN(Cc1ccccc1)C(C#CC(=C)C)Cc1ccccc1 (centres undefined),-3,-2,-2,2,-1,/,/,/,
CC(C)CC(O)(CC(C)C)c1cn(C(=O)N(c2ccccc2)c2ccccc2)nn1,0,2,1,-1,4,/,/,/,
CCOc1cc(/C=N/Nc2nnc(C)n2N)ccc1O,6,-5,20*,66*,5,1,-3,-4,PLCgamma1 ctr=-5;PLCbeta3 conf=-1
COC(=O)[C@]12C[C@H](CC(=O)N3CCCCC3)C(=O)N(CCc3ccc(OC)c(OC)c3)C1=C[C@H](C1CCCC1)O[C@@H]2C,0,-6,0,5,6,/,/,/,
Cc1cccc(NS(=O)(=O)c2cccc3nsnc23)c1,2,-2,5,-3,6,/,/,/,
Cc1ccccc1C(=O)NCCCCc1ccccc1,4,-1,5,0,4,/,/,/,
O=C(O)CCCN1C(=O)/C(=C\c2ccco2)SC1=S,52*,6,15*,35*,-8,7,-26,40*,PLCgamma1 ctr=23*;PLCbeta3 conf=-5
COc1ccc(C(C[N+](=O)[O-])c2c(C)[nH]n(-c3ccccc3)c2=O)cc1 (centres undefined),16,13,10*,25*,-1,5,-19,22*,PLCgamma1 ctr=3;PLCbeta3 conf=6
C/C=C(\C)CN1CCCC(CO)(Cc2ccccc2)C1 (centres undefined),1,-5,12*,14*,-5,1,-3,1,PLCgamma1 ctr=-2;PLCbeta3 conf=0
NC1=C(Cl)C(=O)c2ccc(S(N)(=O)=O)cc2C1=O,-6,-23,16*,29*,3,12*,-42,76*,PLCgamma1 ctr=19*;PLCbeta3 conf=-1
Cn1c(SCC(=O)Nc2ccccc2-c2ccccc2)nnc1-c1ccccc1,2,4,2,0,0,/,/,/,
COc1ccc(-c2csc(C(C)(O)c3cccc(OC)c3)n2)cc1 (centres undefined),-3,2,1,22*,3,0,0,-5,
COc1cccc(C2C(C#N)=C(N)Oc3cc(N)ccc32)c1OC (centres undefined),-8,0,-118,15*,-145,3,-9,-9,
SMILES,UHRF1 binding,MBD2 inh,PLC-gamma1 inh,LEDGF integ inh,PLCb3 inh,IN multimer up,TRFRET interf,IN-LEDGF confirm,others
Cc1ccc(S(=O)(=O)Oc2ccccc2/C=N/O)cc1,5,-5,1,-1,1,/,/,/,
C[C@H]1[C@@H](OC(=O)Nc2ccc(C#N)cc2)CC[C@@]23CCCN2C(=O)CCC[C@@H]13,-2,0,1,-1,5,/,/,/,
CC(C)(C)c1cc(=O)n(-c2ccccc2)[nH]1,15,9,28*,22*,9,-2,7,11,PLCgamma1 ctr=7;PLCbeta3 conf=2
Cc1nnc(SCC2=C(C(=O)O)N3C(=O)C(NC(=O)Cn4cnnn4)C3SC2)s1 (centres undefined),-4,5,1,5,-2,/,/,/,
CN(c1ccccc1)S(=O)(=O)c1cc(C(=O)OCC(=O)c2c(N)n(C)c(=O)n(C)c2=O)ccc1Cl,3,0,-3,-9,-9,/,/,/,
Cn1c(SCC(=O)NC(=O)NCc2ccco2)nnc1-c1ccccc1,22*,5,-3,22*,-1,8,-39,8,
O=C(Cn1c(=O)sc2ccccc21)NCc1ccccn1,2,4,-1,19*,0,0,1,1,
CCCCn1nnnc1C(c1ccccc1)N1CCN(c2ncccn2)CC1 (centres undefined),-2,-2,1,-2,5,/,/,/,
COC(=O)[C@]12C[C@H](CC(=O)NCCCN3CCCC3=O)C(=O)N(CCc3ccc(OC)c(OC)c3)C1=C[C@H](C1CCCC1)O[C@@H]2C,0,2,-1,2,2,/,/,/,
Cc1ccnc(NC(=S)N2CC3CN(c4cccc(C(F)(F)F)c4)CC3C2)c1 (centres undefined),0,0,1,11,1,/,/,/,
c1nc(NCC2CCCC2)c2cc(-c3ccc4c(c3)OCO4)ccc2n1,1,3,-99,4,-146,/,/,/,
CCCOc1ccc(CC(=O)NCCc2ccccc2)cc1OC,0,-5,12*,14*,-1,1,-5,-4,PLCgamma1 ctr=0;PLCbeta3 conf=4
O=c1cc2oc3cc(O)c(O)cc3c(-c3ccccc3[N+](=O)[O-])c-2cc1O,41*,13,13*,86*,9,11*,-55,86*,PLCgamma1 ctr=17*;PLCbeta3 conf=9
O=C(Nc1ccccc1)c1cccc(N2C(=O)C3C4C=CC(C4)C3C2=O)c1 (centres undefined),-3,-2,3,2,-5,/,/,/,
